Screening results: PubChem, Sanford-Burnham Center for Chemical Genomics
A3A deaminase = blocks human APOBEC3A ssDNA deamination; actives 0.41% (n = 330,000); inhibition, % at 20 µM; recombinant A3A, FAM/TAMRA ssDNA deamination fluorescence; AID 493011;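 active = at least 40% inhibition at 20 µM here, with at most 30% in a related deaminase screen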
GC-A act = GC-A (human) enzyme activation; HEK293 GC-A cells, cGMP TR-FRET, EC30 ANP; 0% at EC30 ANP, 100% saturating ANP; activation, % at 10 µM; actives 0.14% (n = 370,000); in the data active = activation above about 40%
APOBEC3G inh = APOBEC3G (human) deaminase inhibition | recombinant A3G, ssDNA deamination FAM/TAMRA fluorescence | inhibition, % at 20 µM | actives 0.28% (n = 330,000) | Q9HC16;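 active = inhibition of at least 40% at 20 µM, with no more than 30% in the related APOBEC3A deaminase screen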
GC-B act = GC-B (human) receptor activation; P20594; actives 0.11% (n = 370,000); activation, % at 10 µM; HEK293-GC-B cells, CNP EC30, cGMP TR-FRET; 0% at EC30 CNP, 100% saturating CNP; AID 1920062;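 active = activation at 10 µM reaching about 35% in either raw or pattern-adjusted values, limit read from the data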
Target sequence (P20594 whole entry, looked up): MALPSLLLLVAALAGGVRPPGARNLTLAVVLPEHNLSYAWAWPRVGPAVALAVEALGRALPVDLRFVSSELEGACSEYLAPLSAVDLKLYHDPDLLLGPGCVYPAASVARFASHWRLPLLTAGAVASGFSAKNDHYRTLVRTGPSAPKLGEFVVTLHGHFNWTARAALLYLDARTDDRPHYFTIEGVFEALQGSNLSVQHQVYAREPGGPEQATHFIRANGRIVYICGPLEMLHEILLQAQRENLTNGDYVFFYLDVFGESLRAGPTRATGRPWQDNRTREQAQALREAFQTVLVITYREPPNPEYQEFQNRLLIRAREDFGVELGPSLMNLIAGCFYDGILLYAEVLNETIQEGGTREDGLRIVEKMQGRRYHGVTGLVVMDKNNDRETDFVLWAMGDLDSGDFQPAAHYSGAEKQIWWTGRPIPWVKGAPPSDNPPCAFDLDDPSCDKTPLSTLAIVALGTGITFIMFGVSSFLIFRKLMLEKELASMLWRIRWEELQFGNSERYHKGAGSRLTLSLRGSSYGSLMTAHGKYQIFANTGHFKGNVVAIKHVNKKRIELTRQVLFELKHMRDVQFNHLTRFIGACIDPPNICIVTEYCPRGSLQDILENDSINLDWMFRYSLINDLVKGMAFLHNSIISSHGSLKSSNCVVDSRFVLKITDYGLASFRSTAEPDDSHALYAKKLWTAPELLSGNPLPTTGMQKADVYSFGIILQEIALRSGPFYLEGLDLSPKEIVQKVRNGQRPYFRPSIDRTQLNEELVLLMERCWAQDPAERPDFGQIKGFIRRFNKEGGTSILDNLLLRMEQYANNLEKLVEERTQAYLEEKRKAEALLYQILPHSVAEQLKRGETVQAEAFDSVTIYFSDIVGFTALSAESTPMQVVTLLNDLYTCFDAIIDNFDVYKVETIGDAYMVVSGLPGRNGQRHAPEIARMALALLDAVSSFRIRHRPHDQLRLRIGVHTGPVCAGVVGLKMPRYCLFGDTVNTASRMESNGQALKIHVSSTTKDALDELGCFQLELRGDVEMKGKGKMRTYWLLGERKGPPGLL
FAS TE block = blocks the thioesterase domain of human fatty acid synthase; P49327; recombinant FAS-TE, OMFH fluorogenic substrate, fluorescence endpoint; inhibition, % at 15 µM; actives 0.67% (n = 360,000); AID 602261;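 active = compounds whose normalised, plate-corrected inhibition of enzyme fluorescence in the single-dose primary screen is 50% or more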
APOBEC3G confirm = APOBEC3G (human) deaminase inhibition, confirmed; shares compounds with APOBEC3G inh; recombinant A3G ssDNA deaminase, UDG/FAM-TAMRA fluorescence; inhibition, % at 20 µM; actives 72% (n = 890); AID 493152;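 active = inhibition reaching a set limit in any replicate at 20 µM, the limit being 80% of the first screen's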
UDG A3G counter = inhibits E. coli UDG, flagging false APOBEC3G inhibitors; shares compounds with APOBEC3G inh; UDG counterscreen, FAM/TAMRA oligo fluorescence; inhibition, % at 20 µM; 710 tested, under 10 active;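 active = compounds giving 40% or more inhibition at 20 µM in any one of the three replicates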;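 note: inhibitors lower the FAM signal released by uracil excision and alkaline cleavage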
Large screens that a line does not name were inactive (follow-up assays come after a bar, where shown). A selection: hits, their analogues and other compounds. The true share with any hit is near 1.4%.

Nc1n[nH]c(=S)n1-c1ccc(Cl)cc1	APOBEC3G inh 52.1 | APOBEC3G confirm 62.9 | UDG A3G counter inactive
CCOC(=O)c1cc(C#N)c(SCC(=O)c2cc(C#N)c(SC)nc2C)[nH]c1=O	APOBEC3G inh 43 | APOBEC3G confirm 17 | UDG A3G counter inactive
C/C=C(/C)C(=O)Nc1cccc(C2=NOC3(C2)C[C@H](C(N)=O)N(C(=O)c2ccc(Cl)cc2)C3)c1 (stereo partly drawn)	none
c1ccc(CCc2nn3c(Cc4ccccc4)nnc3s2)cc1	APOBEC3G inh 53.5 | APOBEC3G confirm 59.4
Cc1cc(C)c2c(=O)n(CC(=O)Nc3cccc(Cl)c3C)sc2n1	APOBEC3G inh 72 | APOBEC3G confirm 83 | UDG A3G counter inactive
Cc1ccc(OCc2nnc(SCC(=O)c3ccc4ccccc4c3)n2-c2ccc(Cl)cc2)cc1	none (no result: A3A deaminase, APOBEC3G inh, FAS TE block)
Cc1cc(C)n2c(=S)[nH]nc2n1	APOBEC3G inh 91.8 | APOBEC3G confirm 90.3 | UDG A3G counter inactive
S=c1[nH]nc(-c2cccnc2)n1/N=C/c1cccs1	APOBEC3G inh 41 | APOBEC3G confirm 81 | UDG A3G counter inactive
c1nc(NCC2CCOC2)c2cc(-c3ccc4c(c3)OCO4)ccc2n1 (stereo not drawn)	none (no result: A3A deaminase, APOBEC3G inh, FAS TE block)
C=CCN(Cc1ccc2c(c1)OCO2)C(C#CCCCC)C(C)C (stereo not drawn)	none (no result: A3A deaminase, APOBEC3G inh, FAS TE block)
C=C(C)C(=O)Nc1cccc(C2=NOC3(C2)C[C@@H](C(N)=O)N(C(=O)c2cc([N+](=O)[O-])cc([N+](=O)[O-])c2C)C3)c1 (stereo partly drawn)	APOBEC3G inh 43.6 | APOBEC3G confirm 59.3 | UDG A3G counter inactive
CC(C)(C)C(=O)OC12CCCN(C1)/C(=C/c1ccccc1)C2 (stereo not drawn)	none (no result: A3A deaminase, APOBEC3G inh, FAS TE block)
CCn1c(SCC(=O)N2CCN(c3ccc(F)cc3)CC2)nc2ccccc2c1=O	none
O=C(C(=O)N1CCN(S(=O)(=O)c2ccccc2)CC1)c1cccc(C(F)(F)F)c1	none (no result: A3A deaminase, APOBEC3G inh, FAS TE block)
c1ccc(CCc2nn3c(C4COc5ccccc5O4)nnc3s2)cc1 (stereo not drawn)	APOBEC3G inh 48.2 | APOBEC3G confirm 31.2 | UDG A3G counter inactive
Oc1ccc(-c2cn3c(n2)SCC3)cc1O	APOBEC3G inh 58.7 | APOBEC3G confirm 76.4 | UDG A3G counter inactive
COC(=O)C[C@H]1CC[C@@H]2[C@@H](COc3ccc(NC(=O)Nc4cccc(C)c4)cc3C(=O)N2C)O1	none (no result: A3A deaminase, APOBEC3G inh, FAS TE block)
CCCCCCCCN1C(=O)[C@@H](CC(=O)NCc2ccc(OC)c(OC)c2)C[C@@]2(C(=O)OC)C1=C[C@H](COCc1ccccc1)O[C@@H]2C	none (no result: A3A deaminase, APOBEC3G inh, FAS TE block)
C=C(C)C(=O)Nc1cccc(C2=NOC3(C2)C[C@H](C(N)=O)N(C(=O)c2ccccc2)C3)c1 (stereo partly drawn)	APOBEC3G inh 62.8 | APOBEC3G confirm 65.3 | UDG A3G counter inactive
O=C(Nc1n[nH]c(=S)s1)c1ccco1	APOBEC3G inh 82.7 | APOBEC3G confirm 88.4 | UDG A3G counter inactive
COc1ccc(-c2csc(N3CCN(S(=O)(=O)c4ccc5c(c4)NC(=O)CO5)CC3)n2)cc1	none
CCOC(=O)c1c2c3c(cccc3n(C)c1=O)C(=O)c1ccccc1-2	APOBEC3G inh 55 | APOBEC3G confirm inactive | UDG A3G counter inactive
S=c1[nH]nc(-c2ccc(Cl)cc2)n1-c1ccc(Cl)cc1	none
CCN(CC)c1ccc(NC(=O)c2cccc(C)c2)cc1S(=O)(=O)Nc1ccccc1OC	APOBEC3G inh 49.4 | APOBEC3G confirm 54.0 | UDG A3G counter inactive
COCCNC(=O)c1cc2ncc(Br)cn2n1	none
CC1=C(SCCC#N)S/C(=C2\SC(C)=C(SCCC#N)S2)S1	APOBEC3G inh 69.0 | APOBEC3G confirm 47.4 | UDG A3G counter inactive
CCN(CC)C(=O)CSc1nnc(-c2ccccn2)n1C	none (no result: A3A deaminase, APOBEC3G inh, FAS TE block)
CS(=O)(=O)c1ccc(N)c(SSc2cc(S(C)(=O)=O)ccc2N)c1	APOBEC3G inh 86.5 | APOBEC3G confirm 94.7
CC(C(=O)Nc1ccccc1Oc1ccccc1)c1ccccc1 (stereo not drawn)	none
CCCC(=O)NCCCc1nc2ccccc2n1CC	none
CCCCN1CN2Cc3cc(OC)ccc3C2CS1(=O)=O (stereo not drawn)	none (no result: A3A deaminase, APOBEC3G inh, FAS TE block)
Cc1ccc(-c2cn3c(=S)[nH]nc3s2)cc1	APOBEC3G inh 80 | APOBEC3G confirm 66 | UDG A3G counter inactive
N#Cc1cn(CC(=O)O)c2ccccc12	APOBEC3G inh 70.4 | APOBEC3G confirm inactive | UDG A3G counter inactive
Cc1ccc(S(=O)(=O)N2CCCC2C(c2ccccc2O)c2cn(C)c3ccccc23)cc1 (stereo not drawn)	none (no result: A3A deaminase, APOBEC3G inh, FAS TE block)
